Measured values reported in PubChem BioAssay AID1863 (Southern Research Specialized Biocontainment Screening …, 2009).
“And” between values parts separate entries of the source, which are not always exact repeats. Equal entries are not always repeated. Out of some 300,000 compounds screened, about 480 (0.16%) were called active. Not all results are given here. Measured potencies and affinities stand elsewhere. A number with no mark means an inactive call.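 Rule for the calls: active = inhibition over 29.93%, a cutoff 3 SD above the screen mean, later confirmed by dose response; inconclusive = inhibition over 29.93% but no dose response follow-up; inactive = inhibition at most 29.93% or unconfirmed.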

test: inhibitors of PhoP regulon expression, primary screen, Salmonella Typhimurium, GFP reporter (AID 1863);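 note: 0% = low Mg2+ inducing control and 100% = high Mg2+ repressing control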; details: S. Typhimurium PhoP-regulated promoter GFP reporter, 4 h; at 50 µM; stronger effect = higher value

| SMILES | inhibition |
| --- | --- |
| Cc1cc(C)cc(NC(=O)CN(C)S(=O)(=O)c2cccc3nsnc23)c1 | -9.89% |
| CC(C)CCNC(=O)NC(=O)COC(=O)CCN=C1NS(=O)(=O)c2ccccc21 | -10.2% |
| COC(=O)CCC(=O)N1CN2CN(C(=O)CCC(=O)OC)CC([N+](=O)[O-])(C2)C1 | -5.21% |
| c1ccc(Nc2nn[nH]n2)cc1 | -21.5% |
| CC[C@H]1OC(=O)[C@H](C)[C@@H](O[C@H]2C[C@@](C)(OC)[C@@H](O)[C@H](C)O2)[C@H](C)[C@@H](O[C@@H]2O[C@H](C)C[C@H](N(C)C)[C@H]2O)[C@](C)(OC)C[C@@H](C)C(=O)[C@H](C)[C@@H](O)[C@]1(C)O | -8.63% and -8.23% |
| CCC(=O)O[C@@H]1CC(=O)O[C@H](C)CC=CC=C[C@@H](O)[C@H](C)C[C@H](CC=O)[C@H](O[C@H]2O[C@H](C)[C@@H](O[C@H]3C[C@@](C)(O)[C@@H](OC(=O)CC)[C@H](C)O3)[C@H](N(C)C)[C@H]2O)[C@H]1OC | -22.5% |
| CC1CCCN(C(=O)c2ccc(S(=O)(=O)Nc3ccccc3Cl)cc2)C1 (stereo not drawn) | 3.82% |
| Cc1ccc(CN2C(=O)CCC2C(=O)NCCN2CCN(c3cccc(Cl)c3)CC2)cc1 (stereo not drawn) | -4.51% |
| CCOCCCNC(=O)c1ccc2c(c1)ncn2-c1ccc(C)cc1C | -8.15% |
| NC(N)=N/N=C/c1ccc(OCc2ccccc2)cc1 | 17.1% |
| COc1cc(/C=N/N=C(N)N)ccc1OCc1ccc(Cl)cc1 | 2.42% |
| NC(N)=N/N=C/c1ccc(OCc2ccccc2)c(OCc2ccccc2)c1 | 10.4% |
| NC(N)=N/N=C/c1ccc(OCc2ccc(Cl)cc2Cl)cc1 | -0.84% |
| CCn1ncc(Cl)c1C(=O)NC(=S)Nc1c(C)cc(C)cc1[N+](=O)[O-] | 8.05% |
| CC(=O)c1cccc(NC(=O)CCCNC(=O)c2ccc(Cl)cc2)c1 | 0.5% |
| O=C(O)[C@@H]1CSC2c3ccccc3C(=O)N21 (stereo partly drawn) | -0.36% |
| CSCC[C@H](NC(=O)Nc1ccc(Oc2ccccc2)cc1)C(=O)O | 0.47% |
| COC(=O)CSc1nc(N)c(C#N)c(CC(C)C)c1C#N | -5.81% |
| Cc1ccc(NS(=O)(=O)c2ccc3c(c2)NC(=O)CCS3)cc1F | 4.54% |
| COc1ccc(NC(=O)C/C(C)=N/NC(=O)c2cccs2)c([N+](=O)[O-])c1 | 6.98% |
| COc1ccccc1NC(c1cccnc1)c1ccc2cccnc2c1O (stereo not drawn) | 24.8% |
| Cc1ccc2ccc(C(Nc3ccccn3)c3ccccc3)c(O)c2n1 (stereo not drawn) | 26.2% |

| SMILES | inhibition |
| --- | --- |
| Oc1c(C(Nc2cccc(C(F)(F)F)c2)c2cccnc2)ccc2cccnc12 (stereo not drawn) | 69.6% |
| Oc1ccccc1C(Nc1nccs1)c1ccc2cccnc2c1O (stereo not drawn) | 1.53% |
| O=C(Cc1cccs1)NCc1ccncc1 | 20.6% |
| CC1(C)CCC/C(=C\c2ccccc2)C1=O | -2.34% |
| O=S(=O)(/N=C(/NNS(=O)(=O)c1ccccc1)c1ccccc1)c1ccccc1 | -3.53% |
| CCN(CC)CCN(C)c1ccc(N2C(=O)C3CC=CCC3C2=O)cc1[N+](=O)[O-] (stereo not drawn) | -7.43% |
| c1ccc(Nc2nc(NCC3CCCO3)c3ccccc3n2)cc1 (stereo not drawn) | -1.89% |
| Oc1ccc(Nc2nc(NCC3CCCO3)c3ccccc3n2)cc1 (stereo not drawn) | -10.2% |
| Oc1ccccc1Nc1nc(NCC2CCCO2)c2ccccc2n1 (stereo not drawn) | 13.1% |
| COc1ccc(Nc2nc(NCC3CCCO3)c3ccccc3n2)c(OC)c1 (stereo not drawn) | 0.13% |
| COCCOCC(O)CN1CCN(c2ccccc2)CC1 (stereo not drawn) | 4.06% |
| COc1ccccc1-c1noc(-c2ccccc2C(=O)NCC2CCCO2)n1 (stereo not drawn) | -3.19% |
| CCOc1ccc(Nc2nc(N)c3ccccc3n2)cc1 | 29.9% |
| Cc1cc(Nc2cccc(O)c2)c2ccccc2n1 | 13.6% |
| Fc1cccc(Nc2c3c(nc4ccccc24)CCC3)c1 | 6.97% |
| COc1ccc(Nc2c3c(nc4ccccc24)CCC3)cc1 | 12.7% |
| c1ccc(Nc2c3c(nc4ccccc24)CCC3)cc1 | 20.2% |
| O=C(O)c1cccc(Nc2c3ccccc3nc3ccccc23)c1 | 10.2% |
| Cc1ccc2nc3c(c(Nc4ccccc4)c2c1)CCC3 | 21.7% |
| COc1ccc(Nc2c3ccccc3nc3ccccc23)cc1 | -2.51% |
| Nc1n[nH]c(N)c1N=Nc1ccccc1F | -3.09% |
| CCC(=O)Nc1ccc(C(=O)CSc2nc(N)cc(N)n2)cc1 | 4.88% |

| SMILES | inhibition |
| --- | --- |
| CS(=O)(=O)N1CCN(c2ccccc2NC(=O)c2cccnc2)CC1 | -0.66% |
| CC(C)CCNC(=O)c1c(CSc2ccccc2)noc1C(=O)NCc1ccccc1 | -1.54% |
| Cc1cc(-c2nnc(SCC(=O)Nc3ccc(F)cc3F)n2N)n[nH]1 | -6.5% |
| COc1ccc(S(=O)(=O)N2CCC(C(=O)Nc3c(F)cccc3F)CC2)cc1 | 14.7% |
| Cn1c(=O)[nH]c(=O)c2c1nc(CN1CCN(c3ccc(F)cc3)CC1)n2CCCc1ccccc1 | -9.74% |
| CO[C@@]12[C@H](COC(N)=O)C3=C(C(=O)C(C)=C(N)C3=O)N1C[C@@H]1N[C@@H]12 | 17.4% |
| COc1ccc(C(=O)N2CCN(c3ncccn3)CC2)cc1 | 6.73% |
| COc1ccc(-n2c(SCc3cccnc3)nc3c(c2=O)SCC3)cc1OC | -5.3% |
| Cc1ccccc1OCC(=O)NCC(=O)N/N=C/c1cccc([N+](=O)[O-])c1 | -0.52% |
| CCS(=O)(=O)Nc1c(C)n(C)n(-c2ccccc2)c1=O | -5.83% |
| NS(=O)(=O)c1ccc(CNC(=O)c2cc(-c3cccnc3)nc3ccc(Br)cc23)cc1 | -5.23% |
| Cc1ccccc1N1CCN(C2CCCN(C(=O)c3ccccn3)C2)CC1 (stereo not drawn) | -6.14% |
| CCn1cc(C(=O)O)c(=O)c2cc(F)c(N3CCN(C(=S)NC(=O)c4cc(OC)cc(OC)c4)CC3)cc21 | 23.2% |
| CCn1cc(C(=O)O)c(=O)c2cc(F)c(N3CCN(S(=O)(=O)c4ccc(NC(=O)OC)cc4)CC3)cc21 | -9.02% |
| CCn1cc(C(=O)O)c(=O)c2cnc(N3CCN(C(=S)NC(=O)c4ccc(OC)cc4)CC3)nc21 | 1.6% |
| CCn1cc(S(=O)(=O)c2ccc(OC)cc2)c(=O)c2cc(F)c(N3CCN(C)CC3)cc21 | -6.69% |
| C=CCCCCCCCCC(=O)N1CCN(c2cc3c(cc2F)c(=O)c(C(=O)O)cn3CC)CC1 | 11.3% |
| CCn1cc(C(=O)O)c(=O)c2cc(F)c(N3CCN(S(=O)(=O)c4ccc(Br)cc4)CC3)cc21 | 3.63% |
| Cc1cccc(C(=O)NC(=S)N2CCN(C(=S)NC(=O)c3cccc(C)c3)CC2)c1 | 12.1% |
| CCc1sc(C(=O)Nc2cccnc2)cc1Br | -5.61% |
| COc1ccc2[nH]cc(CCNC(=O)c3ccc4ccccc4n3)c2c1 | -0.1% |
| CCC(=O)N1CCc2cc(Br)cc(S(=O)(=O)N3CCC(C(=O)NC(C)C)CC3)c21 | 3.79% |

| SMILES | inhibition |
| --- | --- |
| CNc1cc(CSC)nc(SCc2ccc(Cl)c(Cl)c2)n1 | -2.03% |
| O=C(c1ccc2ncsc2c1)N1CCCCC1 | 0.96% |
| O=C(O)CCSc1nc2ccccc2n1Cc1ccccc1 | -0.57% |
| NC(=O)CN(c1ccc([N+](=O)[O-])cc1)S(=O)(=O)c1ccccc1 | 10% |
| CN(C)C(=O)/C(C#N)=C\c1cc(Br)c(Sc2ccc(Cl)cc2)o1 | 2.32% |
| Cc1nc2c(C)cccn2c(=O)c1NC(=O)c1ccco1 | 6.47% |
| CCNC(=O)CN1C(=O)NC2(CCOc3ccccc32)C1=O (stereo not drawn) | -2.64% |
| CCn1cc(C(=O)NCc2cccc(F)c2)c(=O)c2cc(F)c(N3CCN(C(=O)c4ccco4)CC3)cc21 | 12.3% |
| CCn1cc(C(=O)N/N=C(/C)c2ccc(F)cc2)c(=O)c2cc(F)c(N3CCCC3)cc21 | -8.17% |
| CCn1cc(C(=O)O)c(=O)c2cnc(N3CCN(C(=S)NC(=O)c4ccc(Cl)cc4)CC3)nc21 | 30.7% |
| CCn1cc(C(=O)O)c(=O)c2cnc(N3CCN(C(=S)NC(=O)c4ccccc4)CC3)nc21 | 18.2% |
| Cc1c(Cl)cccc1NC(=S)N1CCOCC1 | -2.07% |
| O=C(Nc1c2c(nn1-c1cccc(Cl)c1)CS(=O)(=O)C2)C1CC1 | -4.19% |
| CCNC(=S)Nc1ccc(-c2nc3ccccc3[nH]2)cc1 | -10.4% |
| COc1ccc(NC(=O)c2cn3c(nc4ccccc43)c(C#N)c2C)cc1 | -3.66% |
| CC1CCN(S(=O)(=O)c2ccc3c(c2)c(=O)c(C(=O)N2CCOCC2)cn3C)CC1 | -0.29% |
| Cc1c(CC(=O)N[C@@H](C)C(=O)O)c(=O)oc2c(C)c3occ(-c4ccccc4)c3cc12 | 9.42% |
| C=CCN(Cc1nc(-c2ccccc2)no1)C(=O)c1ccc2c(c1)OCO2 | 1.88% |
| O=[N+]([O-])c1ccc(/C=N/NC(=S)Nc2ccccc2)o1 | 18.4% |
| O=C(/C=C/c1cccc([N+](=O)[O-])c1)NCCSCc1cccc(Cl)c1 | -1.04% |
| CCn1cc(C(=O)O)c(=O)c2cnc(N3CCN(C(=S)NC(=O)c4ccc(F)c(F)c4)CC3)nc21 | 7.64% |
| CCCCCCCCCC(=O)N1CCN(c2cc3c(cc2F)c(=O)c(C(=O)O)cn3CC)CC1 | 6.32% |
